Most compounds without a hit are left out; they make up all but 8.7% or so of the library.
HP1b chromo inh – HTS for Inhibitors of HP1-beta Chromodomain Interactions with Methylated Histone Tails | Chromobox protein homolog 1 (Homo sapiens), P83916 | AlphaScreen HP1-beta / biotin-H3K9me3 peptide binding | Potency, µM (titrated, usually from 114 µM), for the others: at the highest dose activity change, negative = inhibition, actives largely listed as inhibitors | 390,000 tested, 0.56% active | AID 540317, 2011; also: nearly all actives have a fitted effect of over 70% in size
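Compound inhibition of the preformed complex between 50 nM HP1-beta and 50 nM biotinylated H3K9me3 peptide was read by AlphaScreen. Buffer was PBS pH 7.4 with 0.01% Tween-20. Incubations ran 30 min at room temperature, with 10 ug/mL donor/acceptor beads.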
JMJD2A Tudor – qHTS Assay for Inhibitors of JMJD2A-Tudor Domain. AlphaScreen JMJD2A-Tudor / H3K4me3 peptide binding. Potency, µM (series often up to 114 µM), for inactives: at the highest dose activity change, negative = inhibition, actives largely listed as inhibitors. 390,000 tested, 4.4% active. AID 504339, 2011; also: % is scaled to controls: 0 for no effect and ±100 for the full control effect; nearly all actives have a fitted effect of over 50% in size
Target sequence (O75164 whole entry, looked up, the tested form may be a part): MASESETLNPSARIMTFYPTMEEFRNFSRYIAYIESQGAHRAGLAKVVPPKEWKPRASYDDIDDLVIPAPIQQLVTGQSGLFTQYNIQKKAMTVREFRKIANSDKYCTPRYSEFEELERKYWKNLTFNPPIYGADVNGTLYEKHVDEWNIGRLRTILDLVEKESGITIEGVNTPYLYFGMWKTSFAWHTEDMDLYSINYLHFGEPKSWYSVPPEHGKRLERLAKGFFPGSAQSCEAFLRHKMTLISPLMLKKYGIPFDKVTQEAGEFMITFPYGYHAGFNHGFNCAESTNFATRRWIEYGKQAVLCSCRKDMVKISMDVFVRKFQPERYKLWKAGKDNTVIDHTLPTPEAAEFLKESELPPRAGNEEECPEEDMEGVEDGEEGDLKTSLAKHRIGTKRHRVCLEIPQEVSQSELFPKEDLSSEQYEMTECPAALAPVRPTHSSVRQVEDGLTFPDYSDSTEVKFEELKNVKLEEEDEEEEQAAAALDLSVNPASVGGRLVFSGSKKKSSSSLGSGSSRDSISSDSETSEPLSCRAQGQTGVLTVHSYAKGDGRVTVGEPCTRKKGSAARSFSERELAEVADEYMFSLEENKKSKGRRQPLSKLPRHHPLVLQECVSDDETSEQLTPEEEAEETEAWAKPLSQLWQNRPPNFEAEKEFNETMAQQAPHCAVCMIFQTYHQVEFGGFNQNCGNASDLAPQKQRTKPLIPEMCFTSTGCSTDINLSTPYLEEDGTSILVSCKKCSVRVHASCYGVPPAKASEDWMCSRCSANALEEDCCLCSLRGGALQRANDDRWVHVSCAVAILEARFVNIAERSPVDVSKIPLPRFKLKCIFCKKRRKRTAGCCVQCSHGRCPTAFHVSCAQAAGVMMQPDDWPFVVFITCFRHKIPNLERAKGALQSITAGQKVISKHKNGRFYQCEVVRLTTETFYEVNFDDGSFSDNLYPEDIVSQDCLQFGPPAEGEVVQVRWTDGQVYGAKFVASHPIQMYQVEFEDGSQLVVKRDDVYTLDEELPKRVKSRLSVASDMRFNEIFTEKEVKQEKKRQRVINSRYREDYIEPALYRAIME
BAZ2B inh – qHTS Assay for Inhibitors of BAZ2B | Bromodomain adjacent to zinc finger domain protein 2B (Homo sapiens), Q9UIF8 | AlphaScreen BAZ2B-H3K14Ac peptide displacement | Potency, µM (highest dose often 114 µM), for inactives: at the highest dose activity change, negative = inhibition, most hits filed as inhibitors | 360,000 tested, 4.4% active | AID 504333, 2011; also: % is scaled to controls: 0 for no effect and ±100 for the full control effect; nearly all actives have a fitted effect of over 60% in size
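AlphaScreen luminescence quantifies BAZ2B engagement of H3K14Ac peptide; the protein and biotinylated peptide are both at 50 nM final, buffer PBS pH 7.4 with 0.01% Tween-20, all steps at room temperature.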
G9a block – qHTS Assay for Inhibitors of Histone Lysine Methyltransferase G9a; G9a H3K9 monomethylation, AlphaScreen, 2 h; Potency, µM (titrated, usually from 102 µM), inactives show at the highest dose activity, negative = inhibition, usual class: inhibitors; 350,000 tested, 8.8% active; AID 504332, 2011; also: % is scaled to controls: 0 for no effect and ±100 for the full control effect; nearly all actives have a fitted effect of over 75% in size
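AlphaScreen read-out: biotin-H3K9 peptide (500 nM) methylation by 20 nM enzyme with 20 uM SAM, 2 h at room temperature after 15 min compound preincubation; anti-monomethyl H3K9 antibody plus donor/acceptor beads, 10 min dark.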
Sfp PPTase inh – qHTS Assay for Inhibitors of Bacillus subtilis Sfp phosphopantetheinyl transferase (PPTase) | 310,000 tested, 3.5% active | Potency, µM, without a hit: largest response in the series, negative = inhibition, most hits filed as inhibitors | AID 1490, 2009 | Biochemical Sfp PPTase activity, qHTS | 4'-phosphopantetheinyl transferase ffp (Bacillus subtilis), Q9F4F7;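 also: the enzyme is Sfp with the accession as filed and its product quenches rhodamine fluorescence; 0% = enzyme reaction without inhibitor and -100% = no enzyme wells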
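Fluorescence-quenching assay with 15 nM Sfp, 5 uM rhodamine-CoA and 12.5 uM BHQ-2-labelled ybbR peptide in pH 7.6 Hepes/MgCl2 buffer. Enzyme was pre-incubated with compound for 15 min at room temperature. Rate was taken from the 30-min fluorescence change (525/598 nm).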
12-LOX inh – Primary qHTS assay for inhibitors of human arachidonate 12S-lipoxygenase (ALOX12): Round 2; Potency, µM (highest dose often 108 µM), without a hit: top-dose activity change, negative = inhibition, usual class: inhibitors; Polyunsaturated fatty acid lipoxygenase ALOX12 (Homo sapiens), P18054; AID 1671190, 2021; 580,000 tested, 1.1% active; purified 12hLO, xylenol orange hydroperoxide absorbance; also: % is scaled to controls: 0 for no effect and ±100 for the full control effect
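Purified human 12hLO (150 nM final) in 25 mM Hepes, 0.01% Triton X-100, pH 7.0 was preincubated 15 min at room temperature with compound. Then 40 uM arachidonic acid was added, 30 min. Hydroperoxide was read by Fe-XO absorbance ratio 573/405 nm.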
* = called active by the depositor; ? = inconclusive; . = no result given; [ ] = remark or other dose. Calls follow the shape of the dose curve; as a rule, active = well fitted curve in the direction sought with a large enough effect; inconclusive = small, poorly fitted or top-dose-only effect, or another doubt; inactive = no such curve, though single readings can be large; an effect the other way counts as inactive or inconclusive. Potency is read from the fitted curve at half-maximal effect.

SMILES	HP1b chromo inh	JMJD2A Tudor	BAZ2B inh	G9a block	Sfp PPTase inh	12-LOX inh
CC(C)C(=O)NCCSCc1ccsc1	.	.	.	.	.	62%
COc1ccccc1-c1ccc2ncnc(N(C)Cc3ccco3)c2c1	.	.	.	-41%[0.501 µM]	?	?
COc1cc(C2/C(=C(\O)c3ccc4c(c3)CC(C)O4)C(=O)C(=O)N2CC2CCCO2)cc(OC)c1OC (stereo unspecified)	20%	-3%	?	50µM*	2%	?
Cc1ccc(C2NC(=O)N(CC(=O)Nc3ccc(Br)c(C)c3)C3=C2C(=O)OC3)cc1 (stereo unspecified)	.	.	.	.	.	8.9µM*
CC1CCCN(S(=O)(=O)c2ccc(C(=O)Nc3nnc(C4CC4)o3)cc2)C1 (stereo unspecified)	51%	?	35µM*	42%	22%	-6%
CC(C)(C)NC(=O)c1cc(-c2cccs2)nc2ccccc12	.	.	.	.	.	-10%
CCN(CC(=O)Nc1cccc(C(C)=O)c1)S(=O)(=O)c1ccc(OC)cc1	16%	-7%	10%	-12%[59 µM]	15%	18%
O=C(NNC(=O)c1cc2ccccc2oc1=O)c1ccccc1	?	-9%	3%	32µM*	50µM*	1%
NS(=O)(=O)c1ccc(NC(=O)CN(Cc2ccc3c(c2)OCO3)C2CCCC2)cc1	.	.	.	.	.	-23%
O=C(Nc1cccc(-c2cccc(Cl)c2)c1)C1CCN(Cc2ccon2)CC1	15%	-28%	1%	17%	-12%	-12%
Cc1[nH]n(-c2ccccc2)c(=O)c1C(C[N+](=O)[O-])c1ccc(Br)cc1 (stereo unspecified)	-10%	?	?	40µM*	-24%	?
CN(C)CCCOc1ccc(C(C)(C)c2ccccc2)cc1	?	1.6µM*	50µM*	?	-28%	?
Cc1onc(C(=O)Nc2sc3c(c2C#N)CCCC3)c1[N+](=O)[O-]	-8%	-20%	-65%	45µM*	50µM*	?
N#CCCN(CCC#N)c1ccncc1	.	.	.	.	.	-19%
Cc1ccc(C(=O)NCC(c2ccco2)N2CCc3ccccc32)cc1 (stereo unspecified)	-23%	?	?	50µM*	.	?
O=C(O)c1ccc(C[n+]2c(-c3ccccc3)csc2Nc2ccccc2)cc1	?	?	40µM*	?	5%	?
Cc1ccc2c(c1)NC(=O)C(CC(=O)N(C)Cc1ccccc1)O2 (stereo unspecified)	42%	-9%	-2%	50µM*	?	?
Cc1sc(NC(=O)C2CCCCC2C(=O)O)c(C(N)=O)c1-c1ccc(C(C)C)cc1 (stereo unspecified)	3%	-26%	-37%	34%[59 µM]	21%	6%
C1=C(c2cc(-c3cccc4cn[nH]c34)cn3cncc23)CCOC1	.	.	.	.	.	-29%[176 µM]
CCOC(=O)C1CCN([C@H]2CS(=O)(=O)C[C@@H]2S(=O)(=O)c2ccc(F)c(C)c2)CC1	.	.	.	.	.	28%
COCCOc1ccc(C(F)(F)F)cc1NC(=O)c1ccccc1	42%	9%	5%	19%[59 µM]	13%	5%
NC(=O)c1c(NC(=O)Cc2cccs2)sc2c1CCC2	37%	-11%	-6%	19%[12.7 µM]	-11%	0%
COc1ccc(-c2cc(-c3cccc(OC)c3OC)cn3cncc23)cc1	.	.	.	.	.	71µM*
Cc1cc2ccccc2c(=O)n1CC(=O)NCC(=O)N1CCN(c2ccccc2)CC1	17%	-31%	?	26%[59 µM]	50µM*	0%

Compound activity deposited in PubChem BioAssay by National Center for Advancing Translational Sciences (NCATS).
